Laboratory results taken from PubChem BioAssay AID2012 (Sanford-Burnham Center for Chemical Genomics, 2009).
Screen size: about 290,000 compounds; about 2,700 (0.93%) were called active. No rule for the calls is given here. This excerpt belongs to a sample that is enriched for actives.

Target: Eukaryotic translation initiation factor 4H (Homo sapiens) (UniProt Q15056)
Experiment: human eIF4H binding inhibitors, primary screen, translation initiation inhibitor project, biochemical, uHTS, fluorescence polarization (AID 2012);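 also: calls also rest on retests at 20 µM and on dose response follow-up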
Conditions: eIF4H fluorescence polarization binding assay, stronger effect = higher value

| SMILES | inhibition (at 35 µM) | inhibition (confirmation average, at 20 µM) [%] |
| --- | --- | --- |
| Cc1ccc(NC(=O)C(CC(=O)O)C2CCCO2)c(C)c1 (configuration not stated) | -7% (inactive) | – |
| Cc1cccnc1CC(C)NC(=O)c1cc(COc2cncc(Cl)c2)on1 (configuration not stated) | -1% (inactive) | – |
| O=C(CSc1ccc(-c2ccccn2)nn1)Nc1ccccc1 | -8.7% (inactive) | – |
| COC(=O)c1cnn2c(C(F)(F)F)cc(-c3ccco3)nc12 | -0.4% (inactive) | – |
| O=C(CSc1ncccn1)N1CCCC1 | -5.6% (inactive) | – |
| O=C(c1ccc[nH]c1=S)N1CCN(S(=O)(=O)c2ccc(Br)cc2Cl)CC1 | -10.2% (inactive) | – |
| Cc1c(CC(=O)NCCCCCC(=O)O)c(=O)oc2cc3occ(-c4ccccc4)c3cc12 | 6% (inactive) | – |
| COc1ccc(CNC(=O)C(Cc2ccccc2)n2cccc2)cc1 (configuration not stated) | 1.8% (inactive) | – |
| COc1ccc(C(C)=O)cc1CSc1nc2nc(C)cc(C)n2n1 | 1.9% (inactive) | – |
| COc1ccc(OCc2cc(C(=O)NCC3(C)COC3)no2)c(Cl)c1 | -2.3% (inactive) | – |
| S=C(NCc1cccs1)Nc1ccc(Cl)cc1 | -10% (inactive) | – |
| Cc1cc(C)nc(S/C=C/C(=O)c2ccccc2)n1 | -7.4% (inactive) | – |
| Cc1cccn2c(=O)c3cc(C(=O)NCC4CCCO4)c(=N)n(Cc4ccc(F)cc4)c3nc12 (configuration not stated) | -14.9% (inactive) | – |
| O=C(COC(=O)C12CC3CC(CC(C3)C1)C2)NCc1ccco1 | 50.9% (active) | 92.2 |
| COc1ccccc1CNC(=O)COc1ccc(C)nc1[N+](=O)[O-] | -3.5% (inactive) | – |
| O=C(N/N=C/c1cc(Cl)cc([N+](=O)[O-])c1O)C(O)(c1ccccc1)c1ccccc1 | 1.2% (inactive) | – |
| COc1ccc(CC(NC(C)=O)C(=O)NC2CCN(C(=O)c3ccc(Cl)cc3)CC2)cc1 (configuration not stated) | -0.5% (inactive) | – |
| Cc1ccc(NC(=O)c2cccnc2C(=O)Nc2ccc(C)cc2)cc1 | 4% (active) | 65.7 |
| CCCC(=O)N1CCc2[nH]c3ccccc3c2C1 | -0.2% (inactive) | – |
| Cc1cc2ccccc2n1CCC(=O)O | 52.4% (active) | 80.5 |
| CCC(C(=O)NC1CCCC1)N(C(=O)Cn1nnc(-c2ccc(C)o2)n1)c1ccc(OC)c(OC)c1 (configuration not stated) | 5.7% (inactive) | – |

| SMILES | inhibition (at 35 µM) | inhibition (confirmation average, at 20 µM) [%] |
| --- | --- | --- |
| COc1ccccc1N(C)C(=O)c1cc(S(=O)(=O)N2CCc3ccccc32)cn1C | -9.4% (inactive) | – |
| O=C(NCc1cccnc1)c1ccccc1NC(=O)c1c(F)cccc1F | -10.7% (inactive) | – |
| Cc1cc(/C=N/Nc2ccc([N+](=O)[O-])cn2)c(C)n1-c1cccc(C(=O)O)c1 | 54.4% (active) | – |
| COc1ccc(C(=S)Nc2ccccc2)cc1 | -0.5% (inactive) | – |
| COc1ccc(C23NCCN2C(=O)c2ccccc23)cc1 (configuration not stated) | -1.8% (inactive) | – |
| Oc1ccc(C2Nc3cccc4cccc(c34)N2)cc1 | 97.3% (active) | – |
| COCc1c(C(=O)N/N=C(\C)c2ccncc2)nnn1-c1nonc1N | 1.9% (inactive) | – |
| CN(C(=O)CN1C(=O)CCSc2ccc(S(=O)(=O)N3CCCC3)cc21)c1ccccc1 | -3.2% (inactive) | – |
| O=C1N/C(=C/c2cccn2-c2ccccc2)C(=O)N1c1cccc(Cl)c1 | 2.6% (inactive) | – |
| Cc1cccc(N2CCN(C(=O)/C=C/c3ccco3)CC2)c1C | 57.3% (active) | 101 |
| CCn1c(=O)c2ccccc2n(CC(=O)N2CCCc3ccccc32)c1=O | -6.1% (inactive) | – |
| COc1ccccc1NC(=O)N1CCCC1C(=O)NCc1cccs1 (configuration not stated) | -15.4% (inactive) | – |
| CCC(=O)N1CCCc2ccccc21 | 100% (active) | – |
| CCCc1nc(-c2cc3cc(C)ccc3[nH]c2=O)no1 | 2.5% (active) | 79.5 |
| Cc1ccc2sc(N(CCN(C)C)C(=O)/C=C/c3cccs3)nc2c1C | -10.2% (inactive) | – |
| CCOc1ccc(C(=O)Nc2c3c(nn2-c2ccccc2)CS(=O)(=O)C3)cc1 | -1.2% (inactive) | – |
| CCOC(=O)/C=c1\s/c(=C\c2ccccc2OC)c(=O)n1CC(=O)N1CCOCC1 | 5.6% (inactive) | – |
| CS(=O)(=O)N1CCCC(C(=O)Nc2ccccc2C(F)(F)F)C1 (configuration not stated) | -2% (inactive) | – |
| Cc1[nH]n(C(N)=S)c(=O)c1N=Nc1ccc(Cl)cc1Cl | 13.7% (inactive) | – |
| CCc1c(C)nc2cc(-c3cccs3)[nH]n2c1=O | 4.5% (inactive) | – |
| Cc1ccc(NC(=O)CCN2C(=O)c3ccccc3C2=O)cc1C | -6.5% (inactive) | – |

| SMILES | inhibition (at 35 µM) | inhibition (confirmation average, at 20 µM) [%] |
| --- | --- | --- |
| O=C(Nc1ccc(S(=O)(=O)Nc2ccccn2)cc1)c1ccccc1 | -9.1% (inactive) | – |
| Fc1ccccc1N=C1Nc2cccc3cccc1c23 | -3.8% (inactive) | – |
| COc1cc(/C=N\Nc2ccc([N+](=O)[O-])cn2)ccc1OCC(=O)O | -3.4% (inactive) | – |
| Cc1ccc(CS(=O)(=O)CCC(=O)NCc2ccc(F)cc2)cc1 | -4.5% (inactive) | – |
| O=C(CSc1ccc(-c2ccc(Br)cc2)nn1)NCC1CCCO1 (configuration not stated) | 3.3% (inactive) | – |
| O=C(O)c1cccc(N2C(=O)Nc3ccccc3N2O)c1 | 1% (inactive) | – |
| Cc1cccc(NC(=O)c2sc3nc4c(c(-c5ccco5)c3c2N)CCC4)c1 | 82.9% (active) | 90.9 |
| CN(C)S(=O)(=O)c1ccc(N/C=C(\[N+](=O)[O-])S(=O)(=O)c2ccccc2)cc1 | -0.3% (inactive) | – |
| O=C(O)C1CCCCC1C(=O)N1CCN(S(=O)(=O)c2ccc(F)cc2)CC1 (configuration not stated) | -6.9% (inactive) | – |
| O=C(N/N=C/c1cccc([N+](=O)[O-])c1)c1ccncc1 | 0.8% (inactive) | – |
| CCOC(=O)C(C)Sc1nnc(CSc2nc3nc(C)cc(C)n3n2)o1 (configuration not stated) | -7.5% (inactive) | – |
| CCOC(=O)N1CCN(C(=O)COc2ccc(Br)cc2)CC1 | 5.2% (inactive) | – |
| Cc1cc(=O)oc(C)c1C(=O)NCc1ccc(F)cc1 | 0.5% (inactive) | – |
| COc1ccc(-c2nnn(CC(=O)N(CCO)C(C(=O)NC3CCCC3)c3ccc(F)cc3)n2)cc1 (configuration not stated) | -0.3% (inactive) | – |
| COc1ccc(S(=O)(=O)NCCCCOc2ccc(Cl)cc2)cc1 | 25.8% (inactive) | – |
| CNC(=S)N1CCC(NC(=O)C(Cc2ccc(F)cc2)NC(C)=O)CC1 (configuration not stated) | 63.8% (active) | – |
| COc1ccc(OC)c(-n2nnnc2SCC(=O)Nc2cc(C)ccc2OC)c1 | 0% (inactive) | – |
| S=C(NCc1ccc2c(c1)OCO2)NCc1ccco1 | -0.2% (inactive) | – |
| COC(=O)c1ccc(C(=O)NC2CC(C)(C)Cc3c2cnn3-c2ccc(F)cc2)nc1 (configuration not stated) | -3.4% (inactive) | – |
